# Experimental data published in the supplement of paper PMC8728848.
# The sample as a whole holds a higher share of the strongest signals than the screen did.
# B1: SBD-G4S3-Fc (protein)
# chain: MASIPSSASVQLDSYNYDGSTFSGKIYVKNIAYSKKVTVVYADGSDNWNNNGNIIAASFSGPISGSNYEYWTFSASVKGIKEFYIKYEVSGKTYYDNNNSANYQVSTGGGGSGGGGSGGGGSEFVPRDCGCKPCICTVPEVSSVFIFPPKPKDVLTITLTPKVTCVVVDISKDDPEVQFSWFVDDVEVHTAQTQPREEQFNSTFRSVSELPIMHQDWLNGKEFKCRVNSAAFPAPIEKTISKTKGRPKAPQVYTIPPPKEQMAKDKVSLTCMITDFFPEDITVEWQWNGQPAENYKNTQPIMDTDGSYFVYSKLNVQKSNWEAGNTFTCSVLHEGLHNHHTEKSLSHSPGAA
# How the values were obtained:
# Assay in all cases: glycan array binding signal (z-score within array); higher = stronger binding
# Details in all cases: glycan notation: IUPAC condensed, linker removed
# [1] = molecular target: Gal(b1-4)GlcNAc(b1-3)[Gal(b1-4)GlcNAc(b1-6)]Gal(b1-4)GlcNAc
# Procedure, shortened: (§1)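 Glycan array data came from 3228 arrays in the Consortium for Functional Glycomics database, and only arrays with an available protein sequence were kept. Glycan names were put into IUPAC-condensed notation, and columns mapping to the same glycan were averaged. The binding signal is a within-array Z-score, averaged across arrays of one protein sequence run at different concentrations or buffers and across linkers. A negative Z-score can be read as non-binding.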
# Gal(b1-6)Gal = molecular target: Gal(b1-6)Gal
# Procedure, shortened: as §1
# Gal6P(b1-4)GlcNAc = molecular target: Gal6P(b1-4)GlcNAc
# Procedure, shortened: as §1
# Gal6S(b1-4)Glc = molecular target: Gal6S(b1-4)Glc
# Procedure, shortened: as §1
# Gal6S(b1-4)Glc6S = molecular target: Gal6S(b1-4)Glc6S
# Procedure, shortened: as §1
# [2] = molecular target: GalNAc(b1-3)Gal(a1-6)Gal(b1-4)Glc
# Procedure, shortened: as §1
# [3] = molecular target: GalNAc(b1-4)GlcNAc(b1-2)Man(a1-3)[GalNAc(b1-4)GlcNAc(b1-2)Man(a1-6)]Man(b1-4)GlcNAc(b1-4)GlcNAc
# Procedure, shortened: as §1
# GalNAc(b1-4)GlcNAc6S = molecular target: GalNAc(b1-4)GlcNAc6S
# Procedure, shortened: as §1
# [4] = molecular target: Glc(a1-4)Glc(a1-4)Glc(a1-4)Glc
# Procedure, shortened: as §1
# Glc(b1-6)Glc = molecular target: Glc(b1-6)Glc
# Procedure, shortened: as §1
# [5] = molecular target: GlcNAc(a1-4)Gal(b1-4)GlcNAc(b1-3)Gal(b1-4)GlcNAc
# Procedure, shortened: as §1
# [6] = molecular target: GlcNAc(b1-2)[GlcNAc(b1-6)]Man(a1-6)[GlcNAc(b1-2)Man(a1-3)]Man(b1-4)GlcNAc(b1-4)GlcNAc
# Procedure, shortened: as §1
# [7] = molecular target: GlcNAc(b1-3)Gal(b1-4)GlcNAc(b1-3)Gal(b1-4)GlcNAc(b1-2)Man(a1-3)[GlcNAc(b1-3)Gal(b1-4)GlcNAc(b1-3)Gal(b1-4)GlcNAc(b1-2)Man(a1-6)]Man(b1-4)GlcNAc(b1-4)GlcNAc
# Procedure, shortened: as §1
# [8] = molecular target: GlcNAc(b1-3)Gal(b1-4)GlcNAc(b1-3)Gal(b1-4)GlcNAc(b1-2)Man(a1-3)[GlcNAc(b1-3)Gal(b1-4)GlcNAc(b1-3)Gal(b1-4)GlcNAc(b1-2)Man(a1-6)]Man(b1-4)GlcNAc(b1-4)[Fuc(a1-6)]GlcNAc
# Procedure, shortened: as §1
# [9] = molecular target: GlcNAc(b1-3)Gal(b1-4)GlcNAc(b1-3)Gal(b1-4)GlcNAc(b1-3)Gal(b1-4)GlcNAc(b1-2)Man(a1-3)[GlcNAc(b1-3)Gal(b1-4)GlcNAc(b1-3)Gal(b1-4)GlcNAc(b1-3)Gal(b1-4)GlcNAc(b1-2)Man(a1-6)]Man(b1-4)GlcNAc(b1-4)[Fuc(a1-6)]GlcNAc
# Procedure, shortened: as §1
# [10] = molecular target: GlcNAc(b1-4)Gal(b1-4)GlcNAc
# Procedure, shortened: as §1
# [11] = molecular target: GlcNAc(b1-4)GlcNAc(b1-4)GlcNAc(b1-4)GlcNAc(b1-4)GlcNAc(b1-4)GlcNAc
# Procedure, shortened: as §1
# [12] = molecular target: GlcNAc(b1-4)[GlcNAc(b1-6)]GalNAc
# Procedure, shortened: as §1
# Man(a1-2)Man(a1-3)Man = molecular target: Man(a1-2)Man(a1-3)Man
# Procedure, shortened: as §1
# [13] = molecular target: Man(a1-2)Man(a1-3)[Man(a1-2)Man(a1-6)]Man(a1-6)[Man(a1-2)Man(a1-2)Man(a1-3)]Man(b1-4)GlcNAc(b1-4)GlcNAc
# Procedure, shortened: as §1
# Man(a1-6)Man = molecular target: Man(a1-6)Man
# Procedure, shortened: as §1
# Man(b1-4)GlcNAc = molecular target: Man(b1-4)GlcNAc
# Procedure, shortened: as §1
# [14] = molecular target: Neu5Ac(a2-3)Gal(b1-3)[GlcNAc(b1-6)]GalNAc
# Procedure, shortened: as §1
# [15] = molecular target: Neu5Ac(a2-3)Gal(b1-4)[Fuc(a1-3)]GlcNAc(b1-6)[Neu5Ac(a2-3)Gal(b1-3)]GalNAc
# Procedure, shortened: as §1
# Neu5Ac(a2-6)Gal = molecular target: Neu5Ac(a2-6)Gal
# Procedure, shortened: as §1
# [16] = molecular target: Neu5Ac(a2-6)Gal(b1-3)GlcNAc(b1-3)[Gal(b1-4)GlcNAc(b1-6)]Gal(b1-4)Glc
# Procedure, shortened: as §1
# [17] = molecular target: Neu5Ac(a2-6)Gal(b1-4)GlcNAc(b1-3)Gal(b1-4)GlcNAc(b1-3)Gal(b1-4)GlcNAc
# Procedure, shortened: as §1
# [18] = molecular target: Neu5Ac(a2-6)Gal(b1-4)GlcNAc(b1-3)Gal(b1-4)GlcNAc(b1-3)Gal(b1-4)GlcNAc(b1-2)Man(a1-3)[Neu5Ac(a2-6)Gal(b1-4)GlcNAc(b1-3)Gal(b1-4)GlcNAc(b1-3)Gal(b1-4)GlcNAc(b1-2)Man(a1-6)]GalNAc
# Procedure, shortened: as §1
# [19] = molecular target: Neu5Ac(a2-8)Neu5Ac(a2-8)Neu5Ac(a2-8)Neu5Ac(a2-3)[GalNAc(b1-4)]Gal(b1-4)Glc
# Procedure, shortened: as §1
# [20] = molecular target: Neu5Ac(a2-8)Neu5Gc(a2-3)Gal(b1-4)GlcNAc
# Procedure, shortened: as §1
# Neu5Ac(b2-6)GalNAc = molecular target: Neu5Ac(b2-6)GalNAc
# Procedure, shortened: as §1
# [21] = molecular target: Neu5Ac9Ac(a2-3)Gal(b1-3)GlcNAc
# Procedure, shortened: as §1
# [22] = molecular target: Neu5Ac9Ac(a2-6)Gal(b1-4)GlcNAc
# Procedure, shortened: as §1
# [23] = molecular target: Neu5Gc(a2-3)Gal(b1-3)GlcNAc
# Procedure, shortened: as §1
binder,measurement,setting,value
B1,glycan array binding signal (z-score),[1],-0.023
same,glycan array binding signal (z-score),Gal(b1-6)Gal,-0.372
same,glycan array binding signal (z-score),Gal6P(b1-4)GlcNAc,-0.45
same,glycan array binding signal (z-score),Gal6S(b1-4)Glc,0.105
same,glycan array binding signal (z-score),Gal6S(b1-4)Glc6S,0.402
same,glycan array binding signal (z-score),[2],-0.468
same,glycan array binding signal (z-score),[3],-0.087
same,glycan array binding signal (z-score),GalNAc(b1-4)GlcNAc6S,-0.208
same,glycan array binding signal (z-score),[4],12.1
same,glycan array binding signal (z-score),Glc(b1-6)Glc,0.309
same,glycan array binding signal (z-score),[5],-0.415
same,glycan array binding signal (z-score),[6],-0.075
same,glycan array binding signal (z-score),[7],3.18
same,glycan array binding signal (z-score),[8],1.28
same,glycan array binding signal (z-score),[9],1.91
same,glycan array binding signal (z-score),[10],-0.117
same,glycan array binding signal (z-score),[11],-0.372
same,glycan array binding signal (z-score),[12],0.069
same,glycan array binding signal (z-score),Man(a1-2)Man(a1-3)Man,-0.16
same,glycan array binding signal (z-score),[13],-0.404
same,glycan array binding signal (z-score),Man(a1-6)Man,-0.195
same,glycan array binding signal (z-score),Man(b1-4)GlcNAc,-0.231
same,glycan array binding signal (z-score),[14],-0.317
same,glycan array binding signal (z-score),[15],-0.117
same,glycan array binding signal (z-score),Neu5Ac(a2-6)Gal,-0.041
same,glycan array binding signal (z-score),[16],-0.05
same,glycan array binding signal (z-score),[17],0.075
same,glycan array binding signal (z-score),[18],1.23
same,glycan array binding signal (z-score),[19],-0.006
same,glycan array binding signal (z-score),[20],7.21
same,glycan array binding signal (z-score),Neu5Ac(b2-6)GalNAc,-0.513
same,glycan array binding signal (z-score),[21],0.058
same,glycan array binding signal (z-score),[22],0.039
same,glycan array binding signal (z-score),[23],-0.167
